GLS inhibitor: glutaminase GLS (human) inhibition. O94925. GLS enzymatic activity, qHTS titration. Potency, µM (titrated, usually from 45.5 µM), without a hit: at the highest dose activity change, negative = inhibition, hits mostly inhibitors. hit rate 0.21% among 410,000. AID 624170; also: % is scaled to controls: 0 for no effect and ±100 for the full control effect
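Coupled fluorescence readout: glutamate oxidase/HRP/Amplex Red detect glutamate formed by hKGA from L-glutamine (1 mM solution added). Buffer 45 mM KH2PO4 pH 8.2, 0.02% Tween-20; reads at t0 and 30 min RT.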
HP1b binding inh: HP1-beta chromodomain-methylated histone interaction inhibition; AlphaScreen HP1-beta / biotin-H3K9me3 peptide binding; AID 540317; hit rate 0.56% among 390,000; P83916; Potency, µM (series often up to 114 µM), for the others: at the highest dose activity change, negative = inhibition, most hits filed as inhibitors; also: nearly all actives have a fitted effect of over 70% in size
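Compound inhibition of the preformed complex between 50 nM HP1-beta and 50 nM biotinylated H3K9me3 peptide was read by AlphaScreen. Buffer was PBS pH 7.4 with 0.01% Tween-20. Incubations ran 30 min at room temperature, with 10 ug/mL donor/acceptor beads.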
JMJD2A Tudor: inhibitors of human JMJD2A Tudor domain; O75164; AlphaScreen JMJD2A-Tudor / H3K4me3 peptide binding; Potency, µM (top dose mostly 114 µM), for the others: at the top dose activity change, negative = inhibition, actives largely listed as inhibitors; hit rate 4.4% among 390,000; AID 504339; also: % is scaled to controls: 0 for no effect and ±100 for the full control effect; nearly all actives have a fitted effect of over 50% in size
BAZ2B inh: BAZ2B (human) inhibition; AlphaScreen BAZ2B-H3K14Ac peptide displacement; Potency, µM (top dose mostly 114 µM), without a hit: at the highest dose activity change, negative = inhibition, most hits filed as inhibitors; hit rate 4.4% among 360,000; AID 504333; also: % is scaled to controls: 0 for no effect and ±100 for the full control effect; nearly all actives have a fitted effect of over 60% in size
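AlphaScreen luminescence quantifies BAZ2B engagement of H3K14Ac peptide; the protein and biotinylated peptide are both at 50 nM final, buffer PBS pH 7.4 with 0.01% Tween-20, all steps at room temperature.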
G9a inh: blocks human histone lysine methyltransferase G9a | G9a H3K9 monomethylation, AlphaScreen, 2 h | Potency, µM (highest dose often 102 µM), without a hit: at the highest dose activity, negative = inhibition, hits mostly inhibitors | hit rate 8.8% among 350,000 | AID 504332; also: % is scaled to controls: 0 for no effect and ±100 for the full control effect; nearly all actives have a fitted effect of over 75% in size
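Methyltransferase reactions run at room temperature for 2 h (20 nM enzyme, 500 nM biotin-H3K9 peptide, 20 uM SAM) after a 15 min compound preincubation; product detected by AlphaScreen beads and anti-H3K9me1 antibody.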
L3MBTL1 inh: blocks human L3MBTL1; hit rate 0.66% among 230,000; Potency, µM (highest dose often 57.1 µM), without a hit: at the top dose activity, negative = inhibition, usual class: inhibitors; Q9Y468; AID 485360; AlphaScreen L3MBTL1–H3K9me1 peptide binding; also: % is scaled to controls: 0 for no effect and ±100 for the full control effect; nearly all actives have a fitted effect of over 60% in size
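First, the protein-peptide complex forms for 30 min at room temperature (L3MBTL1 50 nM, biotinylated H3K9me1 peptide 75 nM). Next, compounds are pin-transferred and incubated 30 min. Finally, AlphaScreen beads are added and read after 30 min.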
Starred values were filed as active, the others as inactive; ? = inconclusive; / = not tested or not shown; [ ] = another dose, or the depositor's remark. The list is not random: actives were taken first. Their share in the collection is about 10%. Calls follow the shape of the dose curve; as a rule, active = well fitted curve in the direction sought with a large enough effect; inconclusive = small, poorly fitted or top-dose-only effect, or another doubt; inactive = no such curve, though single readings can be large; an effect the other way counts as inactive or inconclusive. Potency is read from the fitted curve at half-maximal effect.

SMILES	GLS inhibitor	HP1b binding inh	JMJD2A Tudor	BAZ2B inh	G9a inh	L3MBTL1 inh
CCC1CN(C(=O)N2CCC(C(=O)NCCc3ccccc3C)CC2)c2ccccc2O1 (stereo not given)	-10.4%	10.8%	-24.3%	79.4µM*	?	/
C=C(C)Cn1c(N2CCN(c3ccc(OC)cc3)CC2)nc2c1c(=O)n(C)c(=O)n2C	-2.7%	-8.9%	?	?	16.7%[59 µM]	/
O=c1cc(CO)oc(CN2CCN(c3ccccc3F)CC2)c1O	22.2%	19.6%	?	-31.3%	?	7.8%
CC1(C)CC(=O)C(=Cc2cn(CCC#N)nc2-c2ccc(F)cc2)C(=O)C1	12.6%	48.1%	-3.0%	-3.2%	10µM*	5.1%
CC(=O)OC1CC[C@]2(C)C(CC(OC(C)=O)[C@@]3(C)C4=CC(=O)OC(c5ccoc5)[C@]4(C)CCC23)C1(C)C (stereo not given in full)	/	/	/	/	-3.5%[2.33 µM]	/
CCn1c(SCC(=O)N2CCCCC2C)nnc1-c1ccco1 (stereo not given)	0.0%	18.6%	-13.4%	4.2%	35.5µM*	/
COc1ccc(N2CC(NC(=O)c3ccc(S(=O)(=O)N4CCOCC4)cc3)CC2=O)cc1OC (stereo not given)	7.8%	23.6%	2.3%	-3.0%	-3.8%[59 µM]	/
O=S(=O)(c1ccc(-c2csc(=Nc3ccccc3)n2CCCN2CCOCC2)cc1)N1CCOCC1	17.9%	?	?	39.8µM*	37.9%[0.501 µM]	-21.4%
CCc1ccc(NC(=O)N2CCN(Cc3cc(=O)n4nc(-c5ccccc5OC)sc4n3)CC2)cc1	5.6%	22.9%[57 µM]	-3.9%	3.6%	-3.5%[59 µM]	/
COc1ccc(C(C)=O)cc1CSc1nnc(Nc2ccc(C)cc2)s1	-23.9%	52.7%	3.1%	-33.5%	10µM*	5.2%
CC(C)c1nnc(NC(=O)CCS(=O)(=O)c2nc(-c3cccs3)cc(C(F)(F)F)n2)s1	9.0%	29.6%	-23.5%	89.1µM*	1.78µM*	-9.8%
C/C=C\C(=O)Nc1cccc(C2=NOC3(C2)C[C@H](C(N)=O)N(C(=O)/C=C/CC)C3)c1 (stereo not given in full)	0.5%	18.4%	-17.0%	3.6%	10.3%[59 µM]	/
COc1ccc(CN2CCN(c3ncccn3)CC2)c(OC)c1	3.3%	?	?	-5.2%	?	-10.5%
COc1ccc2nc(NC(=O)CSc3nc(SC)ns3)sc2c1	0.7%	16.6%	-8.0%	-9.0%	20µM*	3.4%
COc1ccc(C(CCNCc2ccc(N(C)C)cc2)c2ccccc2)cc1 (stereo not given)	-6.4%	39.8µM*	25.1µM*	11.2µM*	0.5%[2.33 µM]	/
COCc1ccc(C(=O)N2CCCC(Nc3ccc(C(C)C)cc3)C2)o1 (stereo not given)	1.5%	-10.1%	-33.8%	?	44.7µM*	/
CN(C(=O)COC(=O)CN1C(=O)c2ccccc2C1=O)c1c(N)n(Cc2ccccc2)c(=O)[nH]c1=O	-3.5%	25.3%	2.1%	8.3%	?	2.2%
Cn1c(=O)[nH]c2c(cnn2C)c1=O	-1.9%	32.2%	-3.4%	/	/	/
O=C1C(Cl)=C(NCc2cccnc2)C(=O)c2ccccc21	3.3%	-8.2%	-35.9%	50.1µM*	?	/
CCS(=O)(=O)Nc1ccc(C2=NN(C(=O)c3ccco3)C(c3ccco3)C2)cc1 (stereo not given)	5.1%	9.8%	-14.4%	-38.7%	?	-8.3%
CS(=O)(=O)Nc1ccc(C2=NN(S(=O)(=O)c3ccc(F)cc3)C(c3ccco3)C2)cc1 (stereo not given)	1.6%	13.9%	-33.2%	-19.3%	50.1µM*	/
O=C(Cc1ccc(Cl)cc1)Nc1ccc(N2CCCC2)cc1	-4.0%	11.2%	4.1%	-2.9%	?	/
CC(=O)c1ccc(NC(=O)c2cc(C)nc3c2c(C)nn3-c2ccc(C)cc2)cc1	1.3%	18.4%	-7.8%	9.0%[57.1 µM]	-9.3%[59 µM]	/
Cc1nnc(SCC2=C(C(=O)O)N3C(=O)C(NC(=O)C(C)n4nc(C(F)(F)F)cc4C)C3SC2)s1 (stereo not given)	-12.7%	25.2%	63.1µM*	50.1µM*	?	/
COC(=O)c1c(NC(=O)Cc2cccs2)sc2c1CCCC2	15.3%	-2.5%	?	79.4µM*	14.6%[59 µM]	?
SMILES	GLS inhibitor	HP1b binding inh	JMJD2A Tudor	BAZ2B inh	G9a inh	L3MBTL1 inh
CC(=O)Nc1ccccc1OCc1cc(=O)n2c(C)csc2n1	-6.1%	45.3%	-4.0%	-3.4%	2.5%[59 µM]	/
CCOC(=O)c1ccc(NC(=O)CCCc2nc(-c3ccccc3Cl)no2)cc1	-3.9%	15.9%	-6.2%	9.0%	11.7%[59 µM]	/
C=CCOc1c(CNc2ccc3[nH]c(=O)[nH]c3c2)cccc1OC	-17.7%	?	44.7µM*	-7.4%	/	-0.7%
COCCCNC(=O)CCCn1c(SCC(=O)c2ccc(F)cc2)nc2c(sc3ccccc32)c1=O	4.3%	20.7%	-8.8%	-13.3%	-29.2%[59 µM]	/
C/C(N)=C(/C#N)C(=O)CSc1nc2ccccc2[nH]1	-0.4%	?	79.4µM*	?	?	/
COc1ccc(-c2csc(Nc3cccc(C)n3)n2)cc1C	?	-27.6%	-24.4%	-34.1%	50.1µM*	/
O=C(Cc1ccccc1)N(Cc1cccnc1)c1nc2c(F)cccc2s1	3.1%	25.6%	39.8µM*	-6.4%	6.4%[59 µM]	/
Brc1ccc2nc(-c3ccccc3)c(Nc3ccc4c(c3)OCO4)n2c1	-8.8%	38.4%	3.4%	2.5%	-7.0%[59 µM]	/
C/C(=N/N=C(/N)SCc1ccccc1)C(C)(C)C	-1.7%	40.9%	-6.3%	-17.9%	10µM*	0.6%
CCC1CCCCN1CCCCOc1cccc(Cl)c1 (stereo not given)	8.7%	?	17.8µM*	?	-21.1%	/
CCOc1ccccc1CNC(=O)c1ccc2nc(N3CCC(C)CC3)sc2c1	-0.2%	5.6%	-17.1%	1.9%	-1.4%[59 µM]	/
Cc1cccc(CNc2ncnc3ccc(-c4cccc(Cl)c4)cc23)c1	/	/	/	0.5%	-21.2%[12.7 µM]	-4.5%
COc1ccc(Cn2cc(C(=O)c3ccc(C)c(C)c3)c(=O)c3ccccc32)cc1	0.7%	17.4%	-19.2%	-25.7%	-24.5%[59 µM]	/
CCN(CC)c1ccc(N=Nc2ccc(S(=O)(=O)N(C)C)cc2)c(S(=O)(=O)NCC[n+]2ccccc2)c1	-6.6%	/	/	/	/	/
CC(C)(C)c1ccc(O)c(N)c1	/	/	/	?	?	-10.0%

Compound activity (PubChem)
